# In PubChem BioAssay (NCI):
# About 83,000 compounds went through this panel and 20% of them were active in at least one assay; those are over-represented in the sample as a whole.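 Assay: single dose, 48 h. Readout: percent growth (0 = no net growth; negative = cell death). Active: <10.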 Values without a mark were called inactive. Calls of active or inactive are those of the source.
# How the values were obtained:
# Assay in all cases: NCI-60 one-dose screen, 48 h (100 = growth as untreated, 0 = no growth, -100 = all killed)
# Conditions in all cases: 10 µM
# DU-145 prostate = tested on: DU-145 prostate
# K-562 leukemia = tested on: K-562 leukemia
# MALME-3M melanoma = tested on: MALME-3M melanoma
# MDA-MB-231 breast = tested on: MDA-MB-231 breast
# SF-268 CNS = tested on: SF-268 CNS
# SF-295 CNS = tested on: SF-295 CNS
# SF-539 CNS = tested on: SF-539 CNS
# UACC-257 melanoma = tested on: UACC-257 melanoma
# M14 melanoma = tested on: M14 melanoma
SMILES,growth (DU-145 prostate),growth (K-562 leukemia),growth (MALME-3M melanoma),growth (MDA-MB-231 breast),growth (SF-268 CNS),growth (SF-295 CNS),growth (SF-539 CNS),growth (UACC-257 melanoma),growth (M14 melanoma)
O=C(CNc1nc(-c2ccccc2)cs1)Nc1ccc(Cl)cc1,-93.3% (active),-16.4% (active),-90.3% (active),-94.3% (active),-49% (active),-96.9% (active),-98.8% (active),-78.8% (active),-90.9% (active)
CC(=O)c1cc(C(=O)c2ccc3c(c2)NC(=O)CO3)n2ccc3ccccc3c12,84.1%,84.1%,-5.58% (active),29.9%,79%,98.9%,31.9%,86.1%,65.1%
O/N=C(\CSc1nnc(-c2c[nH]c3ccccc23)n1-c1ccccc1)c1ccc(Br)cc1,-88.5% (active),-11.1% (active),-10.2% (active),-84.2% (active),-55.6% (active),-15% (active),-64.9% (active),-8.6% (active),-67.7% (active)
CCOC(=O)CNC(=O)CN(Cc1ccccc1)C(=O)[C@@]1(C)CCC[C@]2(C)[C@H]3C[C@H]4C(C(C)C)=C[C@]3(CC[C@H]21)[C@@H]1C(=O)OC(=O)[C@@H]14,92.8%,24.9%,101%,88.1%,92.7%,48.6%,91.8%,89.5%,73.3%
Cc1cc(C)nc(NS(=O)(=O)c2ccc(N/C(N)=N/c3nccc(-c4cccs4)n3)cc2)n1,109%,89.3%,94.2%,87%,99.4%,92.6%,80.4%,111%,106%
N#Cc1c(-c2ccc(Cl)cc2)cc(-c2ccccc2)nc1OCc1ccccc1,90.7%,45%,102%,80.2%,92.9%,66.2%,75.2%,80.6%,90.9%
Cc1ccc(C(=O)NNC(=O)CSc2nc3ccccc3c(=O)[nH]2)cc1,105%,97.6%,91.7%,91.1%,101%,96.3%,98.7%,105%,108%
COc1ccc(CN2[C@H](C(=O)NCc3ccc(C(=O)NO)cc3)Cc3c([nH]c4ccccc34)[C@H]2C2CC2)cc1,57%,26.2%,30.4%,54.5%,64.9%,45.5%,41.6%,43.4%,49.6%
CC(C)c1ccc(C(=O)Nc2sc3c(c2C(N)=O)CCC(=O)C3=O)cc1,103%,77.4%,103%,93.3%,103%,104%,93.9%,93.8%,96.3%
O=C(NO)c1ccc(-c2nc3ccc4[nH]ncc4c3c3c2CCCC3)cc1,1.34% (active),10.1%,-80.5% (active),-27.6% (active),-53.6% (active),-17.9% (active),-97.4% (active),-18.8% (active),-62.5% (active)
CCOC(=O)C1=C(N)N(c2ccccc2)C2=C(C(=O)CC(C)(C)C2)C1c1ccccc1OC (configuration not stated),99.6%,97.2%,91.3%,92.5%,114%,89.2%,92.6%,107%,111%
CN1CCN(Cc2ccc(C(=O)Nc3cccc(Nc4ccc5c(O)cccc5n4)c3)cc2C(F)(F)F)CC1,-1.97% (active),8.33% (active),-95.9% (active),-59.5% (active),2.2% (active),-69.3% (active),-91.5% (active),-78.7% (active),-87.3% (active)
COc1cc2c3c(n(CCCN4CCOCC4)c(=O)c2cc1OC)-c1nc2c(cc1C3=O)OCO2,3.38% (active),25.9%,40.2%,6.41% (active),21.9%,-30.8% (active),-38.7% (active),51%,13.4%
CCCn1c(=O)c2[nH]c(-c3ccc(OCc4nc5ccc(C)cc5[nH]4)cc3)nc2n(CCC)c1=O,61.8%,28.3%,-69% (active),-50.7% (active),66.4%,12.6%,-84.2% (active),65.5%,59.7%
CN1C(=O)N(C)C2SC(N/N=C/c3cccs3)=NC21 (configuration not stated),49.5%,11.8%,24.6%,27.3%,35.7%,7.99% (active),4.32% (active),50.3%,7.65% (active)
COc1nccnc1NS(=O)(=O)c1ccc(NC2=C(Cl)C(=O)c3nc(C)ccc3C2=O)cc1,107%,96.3%,100%,91.1%,92.9%,97.5%,94%,101%,112%
COc1ccc(CN2[C@@H](C(=O)NCc3ccc(C(=O)NO)cc3)Cc3c([nH]c4ccccc34)[C@@H]2C)cc1,18.6%,12%,0.926% (active),13%,24.8%,6.57% (active),17.2%,32.1%,23.3%
COc1ccc(CN2[C@@H](C(=O)NCc3ccc(C(=O)NO)cc3)Cc3c([nH]c4ccccc34)[C@@H]2C2CC2)cc1,15.8%,6.95% (active),12.8%,5.56% (active),20.9%,3.12% (active),15.3%,36.3%,16.1%
Oc1ccc(/C=C2\CCCc3cc4ccc(O)cc4[o+]c32)c(O)c1,8.58% (active),41.5%,45.1%,-27.4% (active),69.6%,90.1%,-15% (active),69%,43.2%
COc1ccc(/C=C/C(=O)c2ccc(NC(=O)CN3C(=O)NC(C)(c4ccccc4)C3=O)cc2)cc1 (configuration not stated),87.7%,60.2%,90.5%,87%,67.3%,76.1%,80%,92.4%,87.9%
COc1ccc(C(=O)/C=C/c2ccc(Cl)c(C(F)(F)F)c2)cc1S(N)(=O)=O,-20.9% (active),5.18% (active),-97.9% (active),-100% (active),-40.5% (active),-100% (active),-100% (active),-78.2% (active),-87.5% (active)
O=C(CSc1nnc(-c2ccc3nc(-c4ccc(Cl)cc4)[nH]c3c2)o1)Nc1ccc(Cl)cc1,2.3% (active),5.7% (active),-78.6% (active),-87.1% (active),-6.48% (active),-99.4% (active),-100% (active),-32.6% (active),-50.6% (active)
O=c1c2ccccc2nc(COc2ccccc2)n1/N=C/c1ccc(N2CCOCC2)cc1,77.5%,103%,56.8%,26%,26.4%,69.8%,34.1%,95.7%,93.9%
O=c1[nH]c2ccccc2cc1CSc1ccc(Nc2nccc(-c3ccc4ccccc4c3)n2)cc1,25.5%,64%,39%,30.5%,72.1%,89.6%,16.1%,105%,69.8%
Cc1cc(=O)oc2cc(OCCCCOc3ccc(/C=C/C(=O)Nc4ccccc4[N+](=O)[O-])cc3)ccc12,102%,102%,101%,102%,120%,99.8%,98.8%,111%,112%
O=[N+]([O-])c1ccc(-c2nc(-c3ccccc3)c(-c3ccccc3)n2-c2ccc(S(=O)(=O)Nc3ncccn3)cc2)cc1,64.4%,47.1%,87.2%,43.2%,31.7%,9.39% (active),53.9%,63.9%,40.6%
O=C(NO)c1ccc(CN2CCN(c3nc(-c4ccccc4)c4ccccc4n3)CC2)cc1,23.1%,11.4%,11.2%,35%,26.5%,-11.7% (active),-23.8% (active),43.3%,5.75% (active)
N#Cc1ccc(-c2nn(-c3ccc(C(=O)O)cc3)cc2CNc2cc(Cl)cc(C(F)(F)F)c2)cc1,26.7%,19.4%,14.7%,27.7%,31.9%,9.39% (active),-26.4% (active),14.9%,11.3%
